Assay outcomes: PubChem BioAssay, NMMLSC
The list is not random: actives were taken first. Their share in the collection is about 0.92%.
LAP4 TOR yeast – modulators of LAP4-GFP expression in yeast, primary screen, S. cerevisiae, multiplex flow cytometry, MLPCN library | 3 h; median GFP as percent of DMSO wells | GFP response vs DMSO, % at 10 µM | actives 0.34% (n = 320,000) | AID 2023, 2009;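 active means GFP response vs DMSO above a set limit, about the screen mean plus 3 SD, cut at about 150% in these data; inconclusive means under 70 cell events counted for the yeast strain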
AGP1 TOR yeast – modulators of AGP1-GFP expression in yeast TOR pathway, primary screen, cell-based, multiplex flow cytometry, S. cerevisiae, MLPCN library; 3 h; GFP as percent of DMSO wells; GFP response vs DMSO, % at 10 µM; actives 0.02% (n = 320,000);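 active means GFP response relative to DMSO above a set limit, near screen average plus 3 SD, cut at about 150% in these data; inconclusive means fewer than 70 cells counted for the yeast strain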;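 further: median GFP channel fluorescence of the gated AGP1 strain per well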
MEP2 TOR yeast – modulators of MEP2-GFP levels in yeast, primary screen, S. cerevisiae, multiplex flow cytometry, MLPCN library | S. cerevisiae MEP2-GFP strain, 3 h; 100% = DMSO control level | GFP response vs DMSO, % at 10 µM | actives 0.51% (n = 330,000) | AID 2016, 2009;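 active means GFP response versus DMSO above a set limit, roughly screen mean plus 3 SD, cut at about 180% in these data; inconclusive means fewer than 70 cells counted for a yeast strain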;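 further: median GFP fluorescence of the barcode-gated MEP2-GFP cells per well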
CIT2 TOR yeast – modulators of CIT2-GFP expression in yeast, primary screen, S. cerevisiae, GFP fusion, multiplex flow cytometry, MLPCN library; GFP response vs DMSO, % at 10 µM; S. cerevisiae CIT2-GFP strain, 3 h; 100 means same as DMSO wells; actives 0.065% (n = 320,000);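 active means GFP response relative to DMSO above a set limit, near the screen mean plus 3 SD, cut at about 150% in these data; inconclusive means Fewer than 70 cells measured for a yeast strain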;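 further: ratio of well median GFP fluorescence to mean of DMSO wells on the plate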
RPL19A-GFP yeast – RPL19A-GFP expression modulators in yeast, primary screen, cell-based, S. cerevisiae, multiplex flow cytometry, MLPCN; actives 0.3% (n = 330,000); S. cerevisiae RPL19A-GFP strain, 3 h; stronger effect = lower value; AID 2025, 2009; percent response vs DMSO, % at 10 µM;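 active means percent response vs DMSO below 50%; inconclusive means fewer than 70 events counted for the yeast strain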;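 further: median channel GFP fluorescence of the barcoded RPL19A-GFP strain; ratio of sample median GFP to plate DMSO average so 100% = DMSO; lower means less RPL19A-GFP as with rapamycin TOR inhibition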
Numbers without * were called inactive; [ ] = dose if it differs, or a comment.

How did O=C(COC(=O)c1cnccn1)c1cccc([N+](=O)[O-])c1 do in these assays?
LAP4 TOR yeast: 133; AGP1 TOR yeast: 131; MEP2 TOR yeast: 106; CIT2 TOR yeast: 114; RPL19A-GFP yeast: 105

What do the screens show for `Cc1cc(C)nc(NC(=O)c2cccc(Cl)c2)n1`?
LAP4 TOR yeast: 89; AGP1 TOR yeast: inconclusive; MEP2 TOR yeast: 725*[may fluoresce violet]; CIT2 TOR yeast: inconclusive; RPL19A-GFP yeast: 17*[may fluoresce violet]

Results for COc1ccc(Cl)cc1NS(=O)(=O)c1ccc(OC)c(OC)c1 ?
LAP4 TOR yeast: 101; AGP1 TOR yeast: inconclusive; MEP2 TOR yeast: 209*[may fluoresce violet]; CIT2 TOR yeast: inconclusive; RPL19A-GFP yeast: 19*[may fluoresce violet]

What do the screens show for `CN(Cc1cn(C)nc1-c1ccccc1F)CC1CCCCO1` (stereo not given)?
LAP4 TOR yeast: 98; AGP1 TOR yeast: 108; MEP2 TOR yeast: 95; CIT2 TOR yeast: 104; RPL19A-GFP yeast: 100

What do the screens show for `CC1(C)C(=O)Nc2ccccc2N1C(=O)COC(=O)COc1ccc(C#N)cc1`?
LAP4 TOR yeast: 103; AGP1 TOR yeast: 99; MEP2 TOR yeast: 98; CIT2 TOR yeast: 93; RPL19A-GFP yeast: 99

How did COC(=O)c1cn(C(=O)c2cc(Br)ccc2Cl)c2ccccc12 do in these assays?
LAP4 TOR yeast: 93; AGP1 TOR yeast: 101; MEP2 TOR yeast: 104; CIT2 TOR yeast: 101; RPL19A-GFP yeast: 104

What do the screens show for `Cc1nnc(N2CCCC(C(=O)NCc3ccc(OC(C)C)cc3)C2)c2nn(-c3ccccc3)c(C)c12` (stereo not given)?
LAP4 TOR yeast: 62; AGP1 TOR yeast: inconclusive; MEP2 TOR yeast: 253*[may fluoresce violet]; CIT2 TOR yeast: inconclusive; RPL19A-GFP yeast: 48*[may fluoresce violet]

What do the screens show for `N=C1SCC(=O)N1c1ccccc1Cl`?
LAP4 TOR yeast: 91; AGP1 TOR yeast: 94; MEP2 TOR yeast: 105; CIT2 TOR yeast: 98; RPL19A-GFP yeast: 105

Results for O=C(COC(=O)/C=C/c1cccc(F)c1)NC(=O)NCc1ccccc1 ?
LAP4 TOR yeast: 104; AGP1 TOR yeast: 102; MEP2 TOR yeast: 100; CIT2 TOR yeast: 95; RPL19A-GFP yeast: 96

What do the screens show for `O=C(CSc1nnc(CCCN2C(=O)c3cccc4cccc(c34)C2=O)n1-c1ccccc1)N1CCCCC1`?
LAP4 TOR yeast: 67; AGP1 TOR yeast: inconclusive; MEP2 TOR yeast: 248*[may fluoresce violet]; CIT2 TOR yeast: inconclusive; RPL19A-GFP yeast: 22*[may fluoresce violet]

Results for CCCOc1ccc(C(=O)NNC(=S)NC(C)=O)cc1 ?
LAP4 TOR yeast: 137; AGP1 TOR yeast: 109; MEP2 TOR yeast: 117; CIT2 TOR yeast: 101; RPL19A-GFP yeast: 108

Results for O=C(Nc1ccccc1)c1nnsc1S(=O)c1ccc(Cl)cc1 (stereo not given) ?
LAP4 TOR yeast: 231*; AGP1 TOR yeast: 66; MEP2 TOR yeast: 95; CIT2 TOR yeast: 58; RPL19A-GFP yeast: 59

What do the screens show for `COC(=O)c1ccc(OCc2nn[nH]n2)cc1`?
LAP4 TOR yeast: 92; AGP1 TOR yeast: 96; MEP2 TOR yeast: 104; CIT2 TOR yeast: 104; RPL19A-GFP yeast: 96

What do the screens show for `O=C(COC(=O)C1=COCCO1)Nc1cc(C(F)(F)F)ccc1Cl`?
LAP4 TOR yeast: 98; AGP1 TOR yeast: 92; MEP2 TOR yeast: 93; CIT2 TOR yeast: 80; RPL19A-GFP yeast: 96

How did CCOC(=O)c1c(C)[nH]c(C)c1C(=O)COC(=O)/C=C/c1cccc(C(F)(F)F)c1 do in these assays?
LAP4 TOR yeast: 95; AGP1 TOR yeast: 86; MEP2 TOR yeast: 99; CIT2 TOR yeast: 93; RPL19A-GFP yeast: 97

How did Cc1cc(C)c2c(n1)nn1c(NCCCN(C)C)cc(C)nc21 do in these assays?
LAP4 TOR yeast: 106; AGP1 TOR yeast: 46; MEP2 TOR yeast: 259*[may fluoresce violet]; CIT2 TOR yeast: inconclusive; RPL19A-GFP yeast: 35*[may fluoresce violet]

Results for COc1cccc(/C=N/NC(=O)c2ccncc2)c1OC(=O)c1ccc(Br)cc1 ?
LAP4 TOR yeast: 78; AGP1 TOR yeast: inconclusive; MEP2 TOR yeast: 122; CIT2 TOR yeast: inconclusive; RPL19A-GFP yeast: 17*[may fluoresce violet]

How did Cc1cc([N+](=O)[O-])ccc1NC(=O)c1csc(C)c1C do in these assays?
LAP4 TOR yeast: 89; AGP1 TOR yeast: 89; MEP2 TOR yeast: 107; CIT2 TOR yeast: 88; RPL19A-GFP yeast: 117

How did Cc1cccc(OCc2nnc(SCC(=O)N3c4ccccc4CCc4ccccc43)o2)c1 do in these assays?
LAP4 TOR yeast: 115; AGP1 TOR yeast: 26; MEP2 TOR yeast: 946*[may fluoresce violet]; CIT2 TOR yeast: inconclusive; RPL19A-GFP yeast: 51
